# Reference: the supplement of paper PMC11732987, “Enantioselective OTUD7B fragment discovery through chemoproteomics screening and high-throughput optimisation” (Communications Chemistry, 2025)
# Values without a mark were called inactive.
# Key:
# Assay in all cases: log2 ratio of Biotin-Ahx-Ub-VS probe labelling (fragment/DMSO); higher = less target engagement (more negative = stronger competition), active = hit call of the paper (q ≤ 0.05, log2 ratio ≤ -1)
# Details in all cases: compound concentration: 200 uM; treatment time: 3 h
# ALG13 = biological target: T1, ALG13 (UniProt Q9NP73)
# T1 sequence (whole entry): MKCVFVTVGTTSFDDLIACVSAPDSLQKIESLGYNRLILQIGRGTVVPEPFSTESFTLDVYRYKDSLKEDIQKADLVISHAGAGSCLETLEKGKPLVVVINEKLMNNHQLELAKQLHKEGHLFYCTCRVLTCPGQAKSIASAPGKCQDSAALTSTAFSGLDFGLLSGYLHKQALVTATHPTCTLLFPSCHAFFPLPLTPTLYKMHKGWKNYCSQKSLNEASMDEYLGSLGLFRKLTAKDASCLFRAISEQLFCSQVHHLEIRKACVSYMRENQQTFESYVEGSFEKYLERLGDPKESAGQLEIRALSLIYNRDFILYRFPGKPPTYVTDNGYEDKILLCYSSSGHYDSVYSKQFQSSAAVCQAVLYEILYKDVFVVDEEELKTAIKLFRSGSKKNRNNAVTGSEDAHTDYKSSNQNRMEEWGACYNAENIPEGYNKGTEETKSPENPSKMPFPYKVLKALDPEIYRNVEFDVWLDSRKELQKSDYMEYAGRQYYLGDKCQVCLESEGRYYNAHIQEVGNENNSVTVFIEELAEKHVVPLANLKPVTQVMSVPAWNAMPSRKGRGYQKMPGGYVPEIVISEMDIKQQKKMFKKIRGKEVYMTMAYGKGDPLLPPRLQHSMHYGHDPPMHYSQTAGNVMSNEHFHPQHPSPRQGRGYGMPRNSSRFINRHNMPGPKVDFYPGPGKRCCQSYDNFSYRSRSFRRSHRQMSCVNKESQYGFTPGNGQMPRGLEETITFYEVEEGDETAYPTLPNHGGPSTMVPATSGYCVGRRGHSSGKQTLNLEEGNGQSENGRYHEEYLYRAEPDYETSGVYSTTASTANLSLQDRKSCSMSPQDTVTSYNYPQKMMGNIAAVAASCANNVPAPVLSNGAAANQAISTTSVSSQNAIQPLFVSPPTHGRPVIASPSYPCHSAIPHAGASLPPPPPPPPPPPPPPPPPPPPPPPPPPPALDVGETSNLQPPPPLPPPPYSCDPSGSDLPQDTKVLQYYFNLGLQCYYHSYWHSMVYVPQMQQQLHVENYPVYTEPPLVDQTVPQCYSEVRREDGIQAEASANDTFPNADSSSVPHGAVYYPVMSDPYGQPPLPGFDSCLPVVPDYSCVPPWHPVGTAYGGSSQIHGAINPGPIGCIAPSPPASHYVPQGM
# Procedure, shortened: (§1)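 Triplicate samples of HEK293T lysate, 495 µg each, received fragment at 200 µM or vehicle for 3 h, followed by Biotin-Ahx-Ub-VS (0.5 µM final) for 1 h. After NeutrAvidin enrichment of labelled DUBs and LysC/trypsin digestion, peptides were run by diaPASEF LC-MS/MS. The values are average log2 fragment/vehicle ratios from global-median-normalised Spectronaut label-free quantities, tested by unpaired t-test on proteins having ≥2 unique peptides.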
# ATXN3 = ATXN3 (UniProt P54252)
# Sequence of ATXN3 (P54252 whole entry): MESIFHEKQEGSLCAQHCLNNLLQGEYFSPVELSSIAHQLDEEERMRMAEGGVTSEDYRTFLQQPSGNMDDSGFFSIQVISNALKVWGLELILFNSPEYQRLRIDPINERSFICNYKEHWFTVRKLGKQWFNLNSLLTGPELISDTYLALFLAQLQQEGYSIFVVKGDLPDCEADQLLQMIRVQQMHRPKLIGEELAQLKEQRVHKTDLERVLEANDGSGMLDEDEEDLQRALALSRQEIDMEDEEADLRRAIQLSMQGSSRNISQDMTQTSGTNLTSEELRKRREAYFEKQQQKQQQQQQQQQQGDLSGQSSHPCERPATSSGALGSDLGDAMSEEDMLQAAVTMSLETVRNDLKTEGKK
# Procedure, shortened: as §1
# BAP1 = biological target: T2, BAP1 (UniProt Q92560)
# T2 sequence (whole entry): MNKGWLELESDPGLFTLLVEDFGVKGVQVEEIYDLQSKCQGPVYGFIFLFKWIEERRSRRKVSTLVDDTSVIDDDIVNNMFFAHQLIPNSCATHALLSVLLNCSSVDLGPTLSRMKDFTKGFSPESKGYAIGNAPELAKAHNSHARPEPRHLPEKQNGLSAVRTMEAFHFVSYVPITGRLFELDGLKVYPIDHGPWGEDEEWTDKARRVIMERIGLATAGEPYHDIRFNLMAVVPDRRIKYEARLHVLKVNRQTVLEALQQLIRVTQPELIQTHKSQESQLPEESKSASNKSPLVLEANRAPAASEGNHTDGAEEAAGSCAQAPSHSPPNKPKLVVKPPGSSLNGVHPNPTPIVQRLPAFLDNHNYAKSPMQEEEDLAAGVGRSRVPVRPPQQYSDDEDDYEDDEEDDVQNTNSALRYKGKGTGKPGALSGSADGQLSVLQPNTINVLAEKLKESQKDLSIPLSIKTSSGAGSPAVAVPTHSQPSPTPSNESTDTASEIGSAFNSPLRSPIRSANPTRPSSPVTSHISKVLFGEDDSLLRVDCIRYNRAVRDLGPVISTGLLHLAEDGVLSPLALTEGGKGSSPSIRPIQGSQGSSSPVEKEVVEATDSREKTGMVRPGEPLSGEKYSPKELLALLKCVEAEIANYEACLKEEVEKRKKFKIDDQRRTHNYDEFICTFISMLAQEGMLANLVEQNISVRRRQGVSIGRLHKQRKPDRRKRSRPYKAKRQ
# Procedure, shortened: as §1
# EIF3F = EIF3F (UniProt O00303)
# Sequence of EIF3F (O00303 whole entry): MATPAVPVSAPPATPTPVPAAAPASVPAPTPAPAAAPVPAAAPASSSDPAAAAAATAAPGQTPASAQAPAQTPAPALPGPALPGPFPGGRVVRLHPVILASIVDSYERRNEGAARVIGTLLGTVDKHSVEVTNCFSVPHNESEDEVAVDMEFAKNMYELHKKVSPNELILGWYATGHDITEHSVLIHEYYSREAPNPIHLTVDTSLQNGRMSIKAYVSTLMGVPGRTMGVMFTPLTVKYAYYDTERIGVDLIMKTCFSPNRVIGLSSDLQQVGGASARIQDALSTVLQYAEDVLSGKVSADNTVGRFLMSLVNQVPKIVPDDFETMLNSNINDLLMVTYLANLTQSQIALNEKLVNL
# Procedure, shortened: as §1
# EIF3H = EIF3H (UniProt O15372)
# Sequence of EIF3H (O15372 whole entry): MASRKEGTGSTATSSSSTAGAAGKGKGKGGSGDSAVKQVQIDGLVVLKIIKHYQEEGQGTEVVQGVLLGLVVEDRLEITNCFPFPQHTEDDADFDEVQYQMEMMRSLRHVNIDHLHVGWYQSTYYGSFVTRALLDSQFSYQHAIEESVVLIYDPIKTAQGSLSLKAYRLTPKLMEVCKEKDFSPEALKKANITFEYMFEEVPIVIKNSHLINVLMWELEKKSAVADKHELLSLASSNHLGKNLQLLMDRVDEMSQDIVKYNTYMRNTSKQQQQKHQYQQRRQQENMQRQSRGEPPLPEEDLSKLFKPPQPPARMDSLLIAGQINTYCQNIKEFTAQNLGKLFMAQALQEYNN
# Procedure, shortened: as §1
# FAM105A = biological target: T3, FAM105A (UniProt Q9NUU6)
# T3 sequence (whole entry): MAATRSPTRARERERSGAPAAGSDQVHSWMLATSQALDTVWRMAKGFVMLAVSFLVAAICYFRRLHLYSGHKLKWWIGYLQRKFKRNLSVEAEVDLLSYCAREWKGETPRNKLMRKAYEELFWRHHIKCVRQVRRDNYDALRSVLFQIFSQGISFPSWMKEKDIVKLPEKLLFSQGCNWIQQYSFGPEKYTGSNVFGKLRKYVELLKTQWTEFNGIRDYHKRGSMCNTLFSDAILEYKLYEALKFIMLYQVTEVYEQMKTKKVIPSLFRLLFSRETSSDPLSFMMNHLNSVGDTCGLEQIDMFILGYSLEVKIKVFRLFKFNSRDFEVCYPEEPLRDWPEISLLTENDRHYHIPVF
# Procedure, shortened: as §1
# OTUB1 = OTUB1 (UniProt Q96FW1)
# Sequence of OTUB1 (Q96FW1 whole entry): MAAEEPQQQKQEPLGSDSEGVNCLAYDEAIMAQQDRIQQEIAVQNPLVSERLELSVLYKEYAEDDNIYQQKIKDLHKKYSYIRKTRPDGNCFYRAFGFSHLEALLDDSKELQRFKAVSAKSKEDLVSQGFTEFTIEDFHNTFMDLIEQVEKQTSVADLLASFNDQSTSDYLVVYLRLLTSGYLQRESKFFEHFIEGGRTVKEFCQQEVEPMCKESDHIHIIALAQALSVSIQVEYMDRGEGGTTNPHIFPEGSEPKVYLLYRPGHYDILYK
# Procedure, shortened: as §1
# OTUD4 = biological target: T4, OTUD4 (UniProt Q01804)
# T4 sequence (whole entry): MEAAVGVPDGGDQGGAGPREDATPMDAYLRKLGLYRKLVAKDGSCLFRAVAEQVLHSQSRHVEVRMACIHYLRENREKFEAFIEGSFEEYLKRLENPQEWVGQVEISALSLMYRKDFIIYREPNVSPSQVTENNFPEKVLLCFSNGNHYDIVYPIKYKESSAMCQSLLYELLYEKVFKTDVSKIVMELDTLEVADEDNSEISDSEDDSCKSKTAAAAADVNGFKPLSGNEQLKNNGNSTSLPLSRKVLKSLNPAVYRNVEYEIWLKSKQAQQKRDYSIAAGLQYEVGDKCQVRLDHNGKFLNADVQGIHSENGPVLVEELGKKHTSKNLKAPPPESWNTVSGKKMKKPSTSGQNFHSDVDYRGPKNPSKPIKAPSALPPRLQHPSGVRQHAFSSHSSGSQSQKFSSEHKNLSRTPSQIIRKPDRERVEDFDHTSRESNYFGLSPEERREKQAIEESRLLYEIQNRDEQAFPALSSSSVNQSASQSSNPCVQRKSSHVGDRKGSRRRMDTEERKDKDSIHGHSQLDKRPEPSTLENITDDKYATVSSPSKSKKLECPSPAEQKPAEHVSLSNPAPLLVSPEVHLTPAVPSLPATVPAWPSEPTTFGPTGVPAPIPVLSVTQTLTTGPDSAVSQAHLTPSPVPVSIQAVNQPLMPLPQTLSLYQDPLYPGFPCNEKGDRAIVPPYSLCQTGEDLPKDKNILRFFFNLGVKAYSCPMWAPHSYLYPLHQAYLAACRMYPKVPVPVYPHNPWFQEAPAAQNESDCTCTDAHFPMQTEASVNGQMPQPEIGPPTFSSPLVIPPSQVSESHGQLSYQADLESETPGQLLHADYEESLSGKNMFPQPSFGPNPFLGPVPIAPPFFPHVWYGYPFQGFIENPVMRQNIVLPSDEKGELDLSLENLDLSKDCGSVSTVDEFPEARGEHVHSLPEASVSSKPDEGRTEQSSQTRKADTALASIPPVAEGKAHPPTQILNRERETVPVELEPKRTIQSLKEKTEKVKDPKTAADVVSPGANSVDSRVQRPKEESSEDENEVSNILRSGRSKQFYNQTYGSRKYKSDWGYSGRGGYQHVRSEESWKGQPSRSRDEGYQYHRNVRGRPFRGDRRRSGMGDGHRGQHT
# Procedure, shortened: as §1
# OTUD5 = biological target: T5, OTUD5 (UniProt Q96G74)
# T5 sequence (whole entry): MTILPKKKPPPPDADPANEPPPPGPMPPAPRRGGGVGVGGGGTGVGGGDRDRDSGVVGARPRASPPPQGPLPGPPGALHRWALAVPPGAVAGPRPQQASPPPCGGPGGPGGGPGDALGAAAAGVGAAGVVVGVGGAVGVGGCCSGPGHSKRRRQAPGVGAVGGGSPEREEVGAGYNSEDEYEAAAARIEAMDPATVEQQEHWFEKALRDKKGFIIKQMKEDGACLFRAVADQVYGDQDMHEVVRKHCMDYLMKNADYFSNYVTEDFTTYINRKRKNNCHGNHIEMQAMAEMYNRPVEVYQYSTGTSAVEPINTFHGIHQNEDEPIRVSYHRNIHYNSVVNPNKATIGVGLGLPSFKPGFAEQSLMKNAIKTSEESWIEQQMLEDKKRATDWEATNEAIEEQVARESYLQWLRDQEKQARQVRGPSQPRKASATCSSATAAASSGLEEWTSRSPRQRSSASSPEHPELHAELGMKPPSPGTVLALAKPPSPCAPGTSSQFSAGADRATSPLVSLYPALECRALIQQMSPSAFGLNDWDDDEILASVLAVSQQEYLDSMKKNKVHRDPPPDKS
# Procedure, shortened: as §1
SMILES,log2 ratio of Biotin-Ahx-Ub-VS probe labelling (ALG13),log2 ratio of Biotin-Ahx-Ub-VS probe labelling (ATXN3),log2 ratio of Biotin-Ahx-Ub-VS probe labelling (BAP1),log2 ratio of Biotin-Ahx-Ub-VS probe labelling (EIF3F),log2 ratio of Biotin-Ahx-Ub-VS probe labelling (EIF3H),log2 ratio of Biotin-Ahx-Ub-VS probe labelling (FAM105A),log2 ratio of Biotin-Ahx-Ub-VS probe labelling (OTUB1),log2 ratio of Biotin-Ahx-Ub-VS probe labelling (OTUD4),log2 ratio of Biotin-Ahx-Ub-VS probe labelling (OTUD5)
O=C(CCl)N1CC=C(c2c[nH]c3ccccc23)CC1,-0.249,-1.2 (active),-1.95 (active),-0.308,0.184,-0.087,-0.218,-0.412,-1.27 (active)
O=C(CCl)N1CCOC2(CCC2)C1,-0.352,-0.0796,-0.352,-0.125,0.226,-0.0758,-0.141,-0.57,-0.148
O=C(CCl)N1CCC(S(=O)(=O)c2ccc(F)cc2)CC1,-0.536,-0.72,-1.46 (active),-0.133,0.256,-0.39,0.147,-0.273,-0.457
Cc1ccccc1C1(CNC(=O)CCl)CCOCC1,0.22,-0.273,-1.23 (active),0.0678,0.00175,0.0441,-0.0623,-0.322,-0.157
CCC1c2ccsc2CCN1C(=O)CCl (stereo not given),0.127,-0.424,-0.48,-0.262,0.089,0.09,0.0848,-0.658,-1.15 (active)
COCC[C@@H](NC(=O)CCl)c1ccccc1,-0.555,-0.208,-1.89 (active),-0.137,-0.017,0.268,-0.131,-0.138,-0.197
O=C(CCl)N1CCN2C(=O)CCC2C1 (stereo not given),0.0971,-0.237,-0.591,0.0885,-0.0249,0.154,-0.19,-0.461,-0.499
O=C(CCl)N1CCC(c2noc3cc(F)ccc23)CC1,0.141,-0.734,-1.19 (active),-0.419,0.209,-0.1,-0.253,-0.413,-0.644
Cc1cnc2[nH]cc(CCNC(=O)CCl)c2c1,-0.0473,-0.0726,-1 (active),-0.228,0.13,-0.55,0.0416,-0.139,-0.26
CCCn1nccc1NC(=O)CCl,0.12,-0.199,-3.06 (active),-0.613,0.123,0.145,-0.396,0.00925,-0.138
Cc1cccc(N(CCC#N)C(=O)CCl)c1C,-0.29,0.0325,-0.645,-0.0896,0.111,-0.0506,0.00102,-1.76 (active),-0.19
CC1CN(c2ccc(NC(=O)CCl)cc2)CC(C)O1 (stereo not given),-0.442,-0.412,-2.48 (active),-0.0748,0.0832,0.115,0.133,-0.357,-0.371
CC(NC(=O)CCl)c1ccc2[nH]ncc2c1 (stereo not given),0.186,-0.431,-3.42 (active),-0.607,-0.275,-0.234,-0.374,-0.637,-0.509
Cc1ccc(C)c(Oc2ccc(CNC(=O)CCl)cn2)c1.Cl,-0.222,-0.48,-3.94 (active),-0.169,0.199,-0.149,0.0499,-0.382,-0.697
Cl.Cn1nc2c(c1CNC(=O)CCl)CCCC2,-0.455,-0.903,-2.53 (active),-0.323,-0.0155,-0.099,-0.175,-0.319,-0.329
